Source: PubChem BioAssay (NCATS)
Results filed as inconclusive are left out. Activity calls are given as the source filed them. Unless noted, the call rests on the fitted dose curve; in most records, active means well fitted curve in the direction sought with a large enough effect; inconclusive means small, poorly fitted or top-dose-only effect, or another doubt; inactive means no such curve, though single readings can be large; an effect the other way counts as inactive or inconclusive.

Legend:
[1] = AP1 Signaling Pathway (AID 357; active means well fitted curve in either direction with a large enough effect, not every such curve was filed as active;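 further: ME-180 reporter cells stimulated with EGF at its EC50 level; on the % scale 0 is the no-effect control and ±100 the full control effect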); settings: ME-180 AP-1-bla reporter, EGF-induced, beta-lactamase ratio, 5 h; at 7.69 µM (top of the series) unless noted
In short: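 In this screen, ME-180 cells in Opti-MEM with 0.5% dialyzed FBS received EC50 EGF and compound titrations for 5 h. AP-1 reporter beta-lactamase was detected via CCF4 ratio, giving AC50 for positive and negative modulators.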

[2] = NFAT Signaling Pathway (AID 444; active means well fitted curve in either direction with a large enough effect, not every such curve was filed as active;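 further: carbachol stimulus at about its EC50 of 1 µM final; on the % scale 0 is the no-effect control and ±100 the full control effect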); settings: Jurkat NFAT-bla M1, carbachol, beta-lactamase ratio, 5 h; at 7.69 µM (top of the series) unless noted
In short: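 Jurkat cells with NFAT-driven β-lactamase reporter and co-expressed M1 receptor, stimulated with carbachol (final 1 uM, ~EC50), compound titration, 5 h at 37 °C. CCF4 loaded 1 h at RT; 460/530 nm ratio gave %activity and AC50.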

[3] = Stat Signaling Pathway (AID 446; active means well fitted curve in either direction with a large enough effect, not every such curve was filed as active;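 further: ME-180 cervical cancer cells given 40 pM IL-6 alongside compound; SIE-controlled beta-lactamase reporter measured as 460/530 nm FRET emission ratio; on the % scale 0 is the no-effect control and ±100 the full control effect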); settings: ME-180 SIE beta-lactamase reporter, IL-6 stimulated, 5 h; at 7.69 µM (top of the series) unless noted
In short: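 IL-6/STAT signaling read in ME-180 cells via an SIE beta-lactamase reporter. Stimulus was 40 pM IL-6 (its AC50) for 5 hrs, so both activation and inhibition register.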

[4] = target: Glucocorticoid receptor (Homo sapiens) (UniProt P04150); assay: GR-GFP Redistribution (AID 450;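 active means compounds whose dose series gives a full or clear partial fitted curve of increased nuclear translocation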; further: potency means the concentration at half of the fitted maximal effect); settings: U2OS GR-GFP nuclear translocation, laser cytometry, 2 h
[5] = target: Glucocorticoid receptor (Homo sapiens) (UniProt P04150); assay: GR-EFC Redistribution (AID 451; calls by dose curve; further: potency means the concentration at half of the fitted maximal effect); settings: CHO-K1 GR-EFC translocation, beta-gal luminescence, 2 h
In short: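 CHO-K1 cells expressing nuclear EA and GR-ED fragments of b-gal; compounds titrated up to 46 uM final, 2 h at 37 C. GR nuclear translocation read as complemented b-gal luminescence after 1 h RT detection.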

[6] = target: Mitogen-activated protein kinase 10 (Mus musculus) (UniProt Q61831); assay: JNK3 AlphaScreen Assay (AID 530; active means well fitted curve in either direction with a large enough effect, not every such curve was filed as active;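 further: kinase came from lysate of stimulated human HepG2 cells; signal reports phosphorylation of biotinylated GST-cJun 1-79 at Ser73 with 10 µM ATP; on the % scale 0 is the no-effect control and ±100 the full control effect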)
In short: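 qHTS format: compounds tested as titrations against IL-1beta/TNF-alpha-activated HepG2 lysate JNK3 with biotin-GST-cJun substrate and 10 uM ATP at room temperature. Loss of anti-phospho-cJun AlphaScreen signal indicates inhibition.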

[7] = target: 3',5'-cyclic-AMP phosphodiesterase 4B (Homo sapiens) (UniProt Q07343); assay: qHTS Assay for Inhibitors of PDE-IV (AID 607; active means well fitted activation curve with a large enough effect in the main read-out, with a control signal flat, not every such curve was filed as active; further: % of control where 0% means no effect)
In short: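 Live HEK293 cells with a modified cyclic nucleotide-gated (CNG) channel report intracellular cAMP via membrane-potential dye fluorescence (ex 535/em 590 nm). Endogenous PDE-IV was targeted. Compounds were tested at up to 22.9 uM final; RO 20-1724 100 uM served as control.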

[8] = target: Guanine nucleotide-binding protein G(i) subunit alpha-1 (Homo sapiens) (UniProt P63096); assay: qHTS Assay for Inhibitors of RGS12 GoLoco Motif Activity (Green Fluorophore) (AID 879);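 further: 0% = labeled peptide with Gαi1 and full inhibition = labeled peptide alone without protein; negative values mean loss of peptide binding seen as reduced polarization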
In short: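 Fluorescence polarization assay: 50 nM Gαi1 with 10 nM FITC-labeled RGS12 GoLoco peptide in 10 mM Tris pH 7.5, 150 mM NaCl, 0.1 mM GDP, 0.05% NP40, 10 min at room temperature with compound.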

[9] = qHTS Assay for Identification of Small Molecule Agonists for Hypoxia Response Element Signaling Pathway (AID 914; active means well fitted activation curve with a large enough effect in the signal ratio, with a control signal flat, not every such curve was filed as active; the % refers to the signal ratio; further: % of control where 0% means no effect); settings: ME-180 (cervical carcinoma) HRE-bla reporter, beta-lactamase ratio, CoCl2, 17 h; stronger effect = higher value
In short: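 Cells were plated overnight, pin-dosed with compound in a titration series, co-stimulated with EC50 CoCl2 and incubated 17 hours at 37 degrees Celsius. CCF4 substrate was then loaded, and AC50 values came from the 460nm/530nm ratio.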

[10] = qHTS Assay for Identification of Small Molecule Agonists for Thrombopoietin (TPO) Signaling Pathway (AID 917); further: on the % scale 0 is the no-effect control and ±100 the full control effect
In short: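 Murine Ba/F3 cells stably expressing human TPO receptor and a Glycoprotein IIb promoter–luciferase reporter were IL-3-starved overnight, then treated with compounds plus TPO (26 pM final, its EC50) for 24 hrs at 37 C; luminescence was read.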

[11] = target: Muscarinic acetylcholine receptor M1 (Rattus norvegicus) (UniProt P08482); assay: qHTS Assay for Antagonists of Acetylcholine Muscarinic M1 Receptor: Measurement of IP-One Response (AID 944); further: nearly all actives have a fitted effect of over 75% in size
In short: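 CHO cells expressing rat M1 receptor, recovered overnight, were pre-incubated 10 min with compound, then stimulated 30 min with carbachol at EC80 (200 nM) in LiCl-containing buffer, pH 7.4. IP1 accumulation was read by HTRF (620/665 nm).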

[12] = target: Pyruvate kinase (Leishmania mexicana) (UniProt Q27686); assay: qHTS Validation Assay for Inhibitors of Leishmania Mexicana Pyruvate Kinase (AID 945);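 further: 0% = DMSO only neutral control wells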
In short: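 The enzyme is a highly purified E451W mutant of LmPYK used at 0.2 nM. It converts 0.5 mM PEP and 0.1 mM ADP over 1 h at room temperature; product ATP is quantified by luciferase luminescence relative to DMSO controls.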

[13] = target: Pyruvate kinase PKM (Homo sapiens) (UniProt P14618); assay: qHTS Assay for Activators of Human Muscle Pyruvate Kinase (AID 954; active means well fitted curve in the direction sought with a large enough effect, not every such curve was filed as active;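 further: 0% = uninhibited enzyme and -100% = no enzyme or full thiadiazolimine inhibition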)
In short: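 Enzyme was run at intermediate activity so both inhibitors and activators could be detected. ATP formed from ADP and PEP by 0.1 nM human PKM2 during a 1 h room-temperature incubation was quantified by coupled luciferase luminescence.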

[14] = target: Alpha-galactosidase (Coffea arabica) (UniProt Q42656); assay: Counterscreen for Glucocerebrosidase Inhibitors: qHTS Assay for Coffee Bean alpha-Galactosidase at pH 4.5 (AID 957);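 further: plate controls were enzyme alone for no effect and no enzyme for full effect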
In short: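 Green coffee bean enzyme (2 nM final) was incubated with compounds (0.7 nM to 77 uM) and 4-methylumbelliferyl alpha-D-galactopyranoside (80 uM final) in 50 mM citric acid, 0.005% Tween-20, pH 4.5, 20 min at room temperature; AC50 from Hill fits.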

[15] = target: Alpha-galactosidase A (Homo sapiens) (UniProt P06280); assay: Counterscreen for Glucocerebrosidase Inhibitors: qHTS Assay for Human alpha-Galactosidase at pH 4.5 (AID 992); further: 0% is about no effect
In short: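 Read-out is 4-methylumbelliferone fluorescence (365 nm excitation, 440 nm emission) after a pH 10 NaOH/glycine stop. Reactions held 2 nM enzyme and 80 uM substrate at pH 4.5 for 20 min at room temperature.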

[16] = target: alpha-glucosidase (Oryza sativa, rice) (UniProt Q653V4); assay: Counterscreen for Glucocerebrosidase Inhibitors: qHTS Assay for Rice alpha-Glucosidase at pH 5.0 (AID 997);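 further: 0% = full activity with enzyme and -100% = basal without enzyme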
In short: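 Rice alpha-glucosidase (4 nM final) with 400 uM 4-methylumbelliferyl-alpha-D-glucopyranoside in citrate buffer pH 5.0, 20 min at room temperature, stopped at pH 10; fluorescence 365/440 nm, compounds 0.7 nM–77 uM, AC50 from Hill fits.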

[17] = target: Alpha-galactosidase (Coffea arabica) (UniProt Q42656); assay: Counterscreen for Glucocerebrosidase Inhibitors: qHTS Assay for Coffee Bean alpha-Galactosidase at pH 5.9 (AID 998);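 further: plate controls were uninhibited enzyme for no effect and no-enzyme basal signal for full effect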
In short: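 Green coffee bean enzyme (2 nM) with 4-methylumbelliferyl alpha-D-galactopyranoside (80 uM) in 50 mM citric acid, 0.005% Tween-20, pH 5.9, 20 min at room temperature; compounds 0.7 nM–77 uM. Stopped at pH 10, fluorescence Ex365/Em440; Hill-fit AC50.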

[18] = target: Cytochrome P450 3A4 (Homo sapiens) (UniProt P08684); assay: qHTS Assay for Activators of Cytochrome P450 3A4 (AID 885); further: nearly all actives have a fitted effect of over 65% in size
In short: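 Quantitative HTS format: compounds preincubated with 20nM human CYP3A4 and Luciferin-PPXE substrate at KM, reaction started by NADPH regeneration, stopped after 60 min, luciferase luminescence read 20 min later.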

[19] = target: Cytochrome P450 2C19 (Homo sapiens) (UniProt P33261); assay: qHTS Assay for Inhibitors and Substrates of Cytochrome P450 2C19 (AID 899); further: on the % scale 0 is the no-effect control and ±100 the full control effect; nearly all actives have a fitted effect of over 60% in size
In short: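 5 nM human CYP2C19 with 10uM Luciferin-H EGE (at KM) in 50mM KPO4, compound preincubated 10 min at 37C, then NADPH regeneration for 60 min at 37C. Luciferin read by luminescence after detection reagent; normalized to 57uM ketoconazole as full inhibition.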

[20] = qHTS Assay for Identification of Small Molecule Antagonists for Thrombopoietin (TPO) Signaling Pathway (AID 918); settings: TPO-dependent cell signaling reporter, antagonist mode; further: potency means the concentration at half of the fitted maximal effect; nearly all actives have a fitted effect of over 60% in size
In short: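 Murine Ba/F3 cells stably expressing human TPO receptor and a Glycoprotein IIb promoter–luciferase reporter were IL-3-starved overnight, treated with compounds plus TPO (26 pM final, its EC50) for 24 hrs at 37 C, then read by luminescence.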

Sequence of Glucocorticoid receptor (Homo sapiens) (P04150 whole entry, looked up, the tested form may be a part): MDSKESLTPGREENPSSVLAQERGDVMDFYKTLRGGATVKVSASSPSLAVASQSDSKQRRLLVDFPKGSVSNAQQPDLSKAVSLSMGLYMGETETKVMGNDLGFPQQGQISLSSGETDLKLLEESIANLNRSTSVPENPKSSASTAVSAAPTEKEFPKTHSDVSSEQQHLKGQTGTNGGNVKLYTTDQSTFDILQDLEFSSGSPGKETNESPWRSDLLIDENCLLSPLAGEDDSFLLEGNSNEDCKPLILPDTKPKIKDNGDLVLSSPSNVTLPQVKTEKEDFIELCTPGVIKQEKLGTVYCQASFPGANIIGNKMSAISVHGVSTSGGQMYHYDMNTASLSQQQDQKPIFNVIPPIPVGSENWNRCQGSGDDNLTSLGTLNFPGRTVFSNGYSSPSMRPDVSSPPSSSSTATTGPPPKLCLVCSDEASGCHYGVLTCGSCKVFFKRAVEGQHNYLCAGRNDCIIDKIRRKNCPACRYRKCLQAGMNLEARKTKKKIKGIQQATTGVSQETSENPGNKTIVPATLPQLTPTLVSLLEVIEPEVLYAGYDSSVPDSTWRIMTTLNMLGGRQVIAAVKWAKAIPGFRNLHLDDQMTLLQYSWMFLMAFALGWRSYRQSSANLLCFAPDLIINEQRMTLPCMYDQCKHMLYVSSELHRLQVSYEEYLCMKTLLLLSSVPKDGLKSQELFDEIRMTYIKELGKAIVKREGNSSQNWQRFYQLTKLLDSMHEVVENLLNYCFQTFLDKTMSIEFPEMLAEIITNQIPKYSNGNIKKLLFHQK
Sequence of 3',5'-cyclic-AMP phosphodiesterase 4B (Homo sapiens) (Q07343 whole entry, looked up): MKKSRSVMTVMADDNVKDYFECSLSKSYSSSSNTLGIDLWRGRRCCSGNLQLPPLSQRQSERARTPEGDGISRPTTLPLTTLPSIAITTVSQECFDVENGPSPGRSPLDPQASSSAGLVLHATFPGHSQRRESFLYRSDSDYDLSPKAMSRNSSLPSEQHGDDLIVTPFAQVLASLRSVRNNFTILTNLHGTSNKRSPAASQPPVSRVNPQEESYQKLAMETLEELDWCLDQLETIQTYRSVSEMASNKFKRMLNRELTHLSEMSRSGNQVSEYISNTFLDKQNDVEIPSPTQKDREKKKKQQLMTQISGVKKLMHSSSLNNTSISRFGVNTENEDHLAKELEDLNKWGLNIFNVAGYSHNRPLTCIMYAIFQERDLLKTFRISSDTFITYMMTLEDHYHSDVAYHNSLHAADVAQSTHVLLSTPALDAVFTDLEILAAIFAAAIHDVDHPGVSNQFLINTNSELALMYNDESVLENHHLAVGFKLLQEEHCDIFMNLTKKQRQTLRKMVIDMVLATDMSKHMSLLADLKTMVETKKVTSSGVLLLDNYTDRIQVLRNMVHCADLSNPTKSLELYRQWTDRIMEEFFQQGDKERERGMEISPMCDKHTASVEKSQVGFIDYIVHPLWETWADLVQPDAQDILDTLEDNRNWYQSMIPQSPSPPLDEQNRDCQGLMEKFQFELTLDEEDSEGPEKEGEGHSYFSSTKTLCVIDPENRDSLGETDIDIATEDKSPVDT
Sequence of Alpha-galactosidase (Coffea arabica) (Q42656 whole entry, looked up): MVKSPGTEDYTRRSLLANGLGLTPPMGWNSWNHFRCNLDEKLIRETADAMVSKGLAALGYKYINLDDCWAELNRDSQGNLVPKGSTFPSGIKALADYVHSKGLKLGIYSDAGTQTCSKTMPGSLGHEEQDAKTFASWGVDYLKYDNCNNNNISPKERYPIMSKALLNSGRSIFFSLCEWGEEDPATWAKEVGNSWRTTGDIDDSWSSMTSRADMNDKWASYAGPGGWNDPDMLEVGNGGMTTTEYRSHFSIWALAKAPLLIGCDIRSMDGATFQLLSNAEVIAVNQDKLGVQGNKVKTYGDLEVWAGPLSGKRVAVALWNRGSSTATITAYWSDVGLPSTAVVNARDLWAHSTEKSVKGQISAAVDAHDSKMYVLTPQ
Sequence of Pyruvate kinase PKM (Homo sapiens) (P14618 whole entry, looked up): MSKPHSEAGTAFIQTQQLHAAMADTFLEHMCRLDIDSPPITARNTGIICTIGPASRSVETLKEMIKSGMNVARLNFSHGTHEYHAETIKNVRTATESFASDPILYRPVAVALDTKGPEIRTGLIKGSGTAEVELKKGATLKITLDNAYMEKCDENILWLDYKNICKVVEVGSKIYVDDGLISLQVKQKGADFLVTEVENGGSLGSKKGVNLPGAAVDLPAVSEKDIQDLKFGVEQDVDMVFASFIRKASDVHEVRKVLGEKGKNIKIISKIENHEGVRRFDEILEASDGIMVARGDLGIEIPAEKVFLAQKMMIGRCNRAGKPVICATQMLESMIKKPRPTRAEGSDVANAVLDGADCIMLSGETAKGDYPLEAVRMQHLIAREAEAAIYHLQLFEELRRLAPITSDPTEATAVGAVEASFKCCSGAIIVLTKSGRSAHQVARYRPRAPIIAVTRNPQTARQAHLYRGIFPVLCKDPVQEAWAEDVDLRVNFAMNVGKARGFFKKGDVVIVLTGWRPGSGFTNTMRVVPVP
Sequence of Alpha-galactosidase A (Homo sapiens) (P06280 whole entry, looked up): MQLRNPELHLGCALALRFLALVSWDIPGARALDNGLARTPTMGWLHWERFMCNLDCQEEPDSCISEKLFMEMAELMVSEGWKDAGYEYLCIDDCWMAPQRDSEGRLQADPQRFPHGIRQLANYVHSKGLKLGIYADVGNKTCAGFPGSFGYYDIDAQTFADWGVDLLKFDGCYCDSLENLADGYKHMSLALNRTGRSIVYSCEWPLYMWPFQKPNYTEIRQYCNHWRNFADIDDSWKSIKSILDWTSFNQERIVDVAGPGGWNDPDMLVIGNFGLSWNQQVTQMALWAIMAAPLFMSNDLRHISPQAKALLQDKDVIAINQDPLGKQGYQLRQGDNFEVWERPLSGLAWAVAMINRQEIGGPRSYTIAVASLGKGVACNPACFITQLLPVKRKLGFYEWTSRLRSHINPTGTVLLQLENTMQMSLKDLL
Sequence of Pyruvate kinase (Leishmania mexicana) (Q27686 2-499 E452W): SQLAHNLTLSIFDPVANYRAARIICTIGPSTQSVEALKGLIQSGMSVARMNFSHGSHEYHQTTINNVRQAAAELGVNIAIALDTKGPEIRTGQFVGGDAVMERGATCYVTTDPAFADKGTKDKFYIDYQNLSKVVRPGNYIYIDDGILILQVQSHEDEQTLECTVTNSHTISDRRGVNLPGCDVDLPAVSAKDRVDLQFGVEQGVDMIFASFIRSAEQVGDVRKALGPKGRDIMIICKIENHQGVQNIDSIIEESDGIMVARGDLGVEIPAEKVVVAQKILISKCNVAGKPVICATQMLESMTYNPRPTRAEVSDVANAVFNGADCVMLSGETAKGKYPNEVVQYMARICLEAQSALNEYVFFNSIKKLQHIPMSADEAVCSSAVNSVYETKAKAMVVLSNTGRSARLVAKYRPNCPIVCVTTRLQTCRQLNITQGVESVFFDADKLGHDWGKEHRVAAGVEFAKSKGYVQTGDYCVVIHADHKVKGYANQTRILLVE
Sequence of Guanine nucleotide-binding protein G(i) subunit alpha-1 (Homo sapiens) (P63096 whole entry, looked up): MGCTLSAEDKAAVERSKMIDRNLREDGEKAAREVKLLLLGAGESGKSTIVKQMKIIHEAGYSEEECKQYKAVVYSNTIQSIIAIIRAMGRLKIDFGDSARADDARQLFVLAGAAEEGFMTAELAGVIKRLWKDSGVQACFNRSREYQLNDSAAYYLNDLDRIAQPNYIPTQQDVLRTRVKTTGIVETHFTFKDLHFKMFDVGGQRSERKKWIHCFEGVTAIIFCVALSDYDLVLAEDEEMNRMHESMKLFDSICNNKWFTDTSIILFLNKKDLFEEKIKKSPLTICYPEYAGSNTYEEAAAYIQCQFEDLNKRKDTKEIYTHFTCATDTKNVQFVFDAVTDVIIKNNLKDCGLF
Sequence of Cytochrome P450 3A4 (Homo sapiens) (P08684 whole entry, looked up): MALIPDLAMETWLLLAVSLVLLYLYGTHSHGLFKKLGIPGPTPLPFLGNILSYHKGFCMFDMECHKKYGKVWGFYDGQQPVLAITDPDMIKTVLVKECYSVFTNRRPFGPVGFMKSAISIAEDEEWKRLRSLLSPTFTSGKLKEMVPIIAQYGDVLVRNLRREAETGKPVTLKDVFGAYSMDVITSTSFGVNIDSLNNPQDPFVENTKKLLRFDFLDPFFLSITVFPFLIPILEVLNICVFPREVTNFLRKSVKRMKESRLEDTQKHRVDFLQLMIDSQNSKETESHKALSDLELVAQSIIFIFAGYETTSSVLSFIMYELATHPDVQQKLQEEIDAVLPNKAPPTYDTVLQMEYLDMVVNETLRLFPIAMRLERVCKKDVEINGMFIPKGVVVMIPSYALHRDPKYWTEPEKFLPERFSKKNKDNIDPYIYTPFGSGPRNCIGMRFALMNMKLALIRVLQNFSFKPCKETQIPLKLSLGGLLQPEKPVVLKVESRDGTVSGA
Sequence of Cytochrome P450 2C19 (Homo sapiens) (P33261 whole entry, looked up): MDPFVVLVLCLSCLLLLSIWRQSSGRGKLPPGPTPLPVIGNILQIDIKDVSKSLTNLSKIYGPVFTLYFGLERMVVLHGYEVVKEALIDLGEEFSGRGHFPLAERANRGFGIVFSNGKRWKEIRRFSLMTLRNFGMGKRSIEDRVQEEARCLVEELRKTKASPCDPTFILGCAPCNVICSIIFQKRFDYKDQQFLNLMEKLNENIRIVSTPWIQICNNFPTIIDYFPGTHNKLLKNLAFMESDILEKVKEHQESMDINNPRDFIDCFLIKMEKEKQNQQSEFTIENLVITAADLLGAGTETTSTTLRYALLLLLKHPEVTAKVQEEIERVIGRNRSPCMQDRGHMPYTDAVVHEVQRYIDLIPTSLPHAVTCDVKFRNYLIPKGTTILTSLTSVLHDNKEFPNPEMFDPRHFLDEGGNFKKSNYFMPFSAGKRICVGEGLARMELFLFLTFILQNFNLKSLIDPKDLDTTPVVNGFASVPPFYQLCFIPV

O=C(O)C[C@H]1OCC=C2CN3CC[C@@]45C6=CC(=O)C(=O)C([N+](=O)[O-])=C6N[C@H]4[C@H]1[C@H]2C[C@@H]35
inactive: activity change, negative = inhibition [1] 4.93% | activity change, negative = inhibition [2] 2.25% | activity, negative = inhibition [3] 2.08% | Potency [4] > 46 µM | Potency [5] > 9.22 µM | activity change, negative = inhibition [6] -0.499% [at 11.4 µM] | outcome [7]

NC(=O)CN1C[C@@H](O)CC1=O
inactive: activity change, negative = inhibition [1] 2.98% [at 38 µM] | activity change, negative = inhibition [2] 17.8% [at 38 µM] | activity, negative = inhibition [3] -8.38% [at 38 µM] | Potency [4] > 46 µM | Potency [5] > 46 µM | Potency [6] | outcome [7] | outcome [8] | activation [9] 9.85% | outcome [10] | Potency [11] | outcome [12] | outcome [13] | outcome [14] | outcome [15] | outcome [16] | outcome [17]

CCn1cnc2c(Nc3cccc(Cl)c3)nc(N[C@@H]3CCCC[C@H]3N)nc21
inactive: Potency [4] > 46 µM | Potency [6] | outcome [7] | outcome [8] | Potency [18] | Potency [19] | outcome [12] | outcome [13] | outcome [14] | outcome [15] | outcome [16] | outcome [17]
active: activity change, negative = inhibition [1] -111% [at 38 µM] | activity change, negative = inhibition [2] -119% [at 38 µM] | activity, negative = inhibition [3] -30.2% [at 38 µM] | Potency [20] 2.51 µM

Cc1ncc([N+](=O)[O-])n1CCN=[N+]=[N-]
inactive: activity change, negative = inhibition [1] 3.02% | activity change, negative = inhibition [2] 5.75% | activity, negative = inhibition [3] -11.7% | Potency [4] > 46 µM | Potency [5] > 9.22 µM | activity change, negative = inhibition [6] 2.72% [at 11.4 µM] | outcome [7]
